{
  "source": "paper PMC7862700",
  "about": "“An all-to-all approach to the identification of sequence-specific readers for epigenetic DNA modifications on cytosine”",
  "test_in_all_cases": "DAPPL (digital affinity profiling via proximity ligation, sequencing); 10 mM Tris-HCl pH 7.5, 50 mM NaCl, 1 mM DTT, 4% glycerol, room temperature, 30 min; GST-TFs on glutathione beads, 16-mer random dsDNA library, 0.1% formaldehyde crosslink after washing; high values mean tight binding",
  "key": {"FEV": {"biological_target": "T1, FEV (Homo sapiens, UniProt Q99581 1-238)", "T1 sequence": "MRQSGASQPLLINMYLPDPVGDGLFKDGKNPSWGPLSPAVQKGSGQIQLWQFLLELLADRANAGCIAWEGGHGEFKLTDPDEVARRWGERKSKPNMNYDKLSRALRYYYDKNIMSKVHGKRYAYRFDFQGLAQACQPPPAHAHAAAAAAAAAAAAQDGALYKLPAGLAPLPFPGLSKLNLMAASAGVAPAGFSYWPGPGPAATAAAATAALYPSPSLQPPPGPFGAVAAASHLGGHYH", "conditions": "protein: recombinant; tags: N-terminal GST; dsDNA, one strand shown", "summary_of_the_method": "(§1)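 Sequencing on an Illumina NextSeq500 followed washing, crosslinking with 0.1% formaldehyde, proximity ligation (BsaI/T4 ligase, 1 h, 37 °C) and PCR amplification of pools that had been incubated for 30 min at room temperature with 200 nmole of a random double-stranded 16-mer DNA library in Tris/NaCl/DTT/glycerol buffer. Each pool held DNA-barcoded human transcription factors, expressed in yeast as GST fusions and captured on glutathione beads, plus a tag-only sample. Binding signal is a hexamer's read frequency for a factor divided by its frequency in the tag-only sample.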"}, "ETV5": {"biological_target": "ETV5 (Homo sapiens, UniProt P41161 1-510)", "sequence (P41161 whole entry)": "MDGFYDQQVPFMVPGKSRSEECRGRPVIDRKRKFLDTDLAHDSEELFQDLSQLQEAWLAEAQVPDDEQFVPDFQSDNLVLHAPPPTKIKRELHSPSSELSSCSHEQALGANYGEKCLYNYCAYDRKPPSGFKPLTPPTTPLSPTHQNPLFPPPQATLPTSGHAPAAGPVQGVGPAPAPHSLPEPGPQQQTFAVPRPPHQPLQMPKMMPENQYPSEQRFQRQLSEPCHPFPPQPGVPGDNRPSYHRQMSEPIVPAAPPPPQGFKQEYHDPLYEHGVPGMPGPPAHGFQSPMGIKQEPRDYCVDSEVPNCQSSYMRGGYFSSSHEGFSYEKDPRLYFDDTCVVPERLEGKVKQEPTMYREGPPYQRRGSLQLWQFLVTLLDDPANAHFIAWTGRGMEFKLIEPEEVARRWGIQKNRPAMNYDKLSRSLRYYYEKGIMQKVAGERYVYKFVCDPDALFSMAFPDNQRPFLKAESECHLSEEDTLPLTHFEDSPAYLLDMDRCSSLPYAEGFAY", "conditions": "protein: recombinant; tags: N-terminal GST; dsDNA, one strand shown", "summary_of_the_method": "as §1"}, "HSF1": {"biological_target": "HSF1 (Homo sapiens, UniProt Q00613 1-529)", "sequence (Q00613 whole entry)": "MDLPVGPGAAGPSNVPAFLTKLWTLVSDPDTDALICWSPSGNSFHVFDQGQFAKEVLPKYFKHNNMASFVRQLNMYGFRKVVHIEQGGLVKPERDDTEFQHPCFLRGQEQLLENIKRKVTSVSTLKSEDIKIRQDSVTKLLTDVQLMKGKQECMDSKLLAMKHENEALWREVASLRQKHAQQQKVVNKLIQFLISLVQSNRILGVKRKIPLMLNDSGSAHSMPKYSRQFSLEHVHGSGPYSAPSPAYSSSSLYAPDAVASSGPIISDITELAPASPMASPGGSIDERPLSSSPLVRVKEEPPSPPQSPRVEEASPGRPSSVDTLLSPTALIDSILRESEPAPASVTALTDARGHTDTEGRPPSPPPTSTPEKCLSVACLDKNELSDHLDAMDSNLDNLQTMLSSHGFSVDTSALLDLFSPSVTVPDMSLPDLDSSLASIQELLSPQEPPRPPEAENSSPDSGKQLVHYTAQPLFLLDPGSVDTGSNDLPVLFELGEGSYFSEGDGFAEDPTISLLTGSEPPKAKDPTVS", "conditions": "protein: recombinant; tags: N-terminal GST; chain copies: 3; dsDNA, one strand shown", "summary_of_the_method": "as §1"}, "SPIC": {"biological_target": "T2, SPIC (Homo sapiens, UniProt Q8N5J4 1-248)", "T2 sequence": "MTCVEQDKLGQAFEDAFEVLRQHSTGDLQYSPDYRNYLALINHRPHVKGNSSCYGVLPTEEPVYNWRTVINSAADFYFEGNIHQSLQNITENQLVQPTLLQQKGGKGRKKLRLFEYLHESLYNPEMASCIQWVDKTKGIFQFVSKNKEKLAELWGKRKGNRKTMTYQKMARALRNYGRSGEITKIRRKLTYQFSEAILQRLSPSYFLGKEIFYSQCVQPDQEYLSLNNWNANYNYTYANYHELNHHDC", "conditions": "protein: recombinant; tags: N-terminal GST; dsDNA, one strand shown", "summary_of_the_method": "as §1"}, "ELF4": {"biological_target": "ELF4 (Homo sapiens, UniProt Q99607 1-663)", "sequence (Q99607 whole entry)": "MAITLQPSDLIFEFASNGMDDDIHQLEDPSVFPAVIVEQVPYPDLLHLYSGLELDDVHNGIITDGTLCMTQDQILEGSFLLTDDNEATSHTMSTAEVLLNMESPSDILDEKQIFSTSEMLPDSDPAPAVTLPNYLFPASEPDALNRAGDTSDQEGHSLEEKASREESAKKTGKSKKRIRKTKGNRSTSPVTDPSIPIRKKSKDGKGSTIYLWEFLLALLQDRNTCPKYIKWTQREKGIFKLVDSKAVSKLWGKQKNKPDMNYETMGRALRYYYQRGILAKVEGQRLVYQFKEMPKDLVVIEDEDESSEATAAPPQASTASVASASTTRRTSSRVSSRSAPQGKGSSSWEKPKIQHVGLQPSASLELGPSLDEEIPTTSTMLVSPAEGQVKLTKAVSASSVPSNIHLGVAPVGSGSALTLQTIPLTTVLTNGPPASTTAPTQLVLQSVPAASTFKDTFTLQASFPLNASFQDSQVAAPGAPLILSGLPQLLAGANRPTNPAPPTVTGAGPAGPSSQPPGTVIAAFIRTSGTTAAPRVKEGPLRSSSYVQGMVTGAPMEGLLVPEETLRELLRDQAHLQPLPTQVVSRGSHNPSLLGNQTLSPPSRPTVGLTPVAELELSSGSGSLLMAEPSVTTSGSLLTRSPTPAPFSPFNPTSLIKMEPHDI", "conditions": "protein: recombinant; tags: N-terminal GST; dsDNA, one strand shown", "summary_of_the_method": "as §1"}, "ELK4": {"biological_target": "T3, ELK4 (Homo sapiens, UniProt P28324-2 1-405)", "T3 sequence": "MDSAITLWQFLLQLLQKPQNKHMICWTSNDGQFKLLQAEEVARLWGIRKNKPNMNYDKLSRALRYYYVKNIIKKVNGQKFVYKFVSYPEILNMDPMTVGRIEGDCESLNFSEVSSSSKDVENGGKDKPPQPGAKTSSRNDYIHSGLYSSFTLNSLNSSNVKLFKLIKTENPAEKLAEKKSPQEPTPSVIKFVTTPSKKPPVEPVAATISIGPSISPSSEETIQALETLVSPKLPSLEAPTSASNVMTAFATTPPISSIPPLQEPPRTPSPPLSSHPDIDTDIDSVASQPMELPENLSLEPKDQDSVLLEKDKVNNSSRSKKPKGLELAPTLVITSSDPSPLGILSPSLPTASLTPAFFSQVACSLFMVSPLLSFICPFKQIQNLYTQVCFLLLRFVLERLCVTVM", "conditions": "protein: recombinant; tags: N-terminal GST; dsDNA, one strand shown", "summary_of_the_method": "as §1"}, "ETV2": {"biological_target": "T4, ETV2 (Homo sapiens, UniProt O00321 1-342)", "T4 sequence": "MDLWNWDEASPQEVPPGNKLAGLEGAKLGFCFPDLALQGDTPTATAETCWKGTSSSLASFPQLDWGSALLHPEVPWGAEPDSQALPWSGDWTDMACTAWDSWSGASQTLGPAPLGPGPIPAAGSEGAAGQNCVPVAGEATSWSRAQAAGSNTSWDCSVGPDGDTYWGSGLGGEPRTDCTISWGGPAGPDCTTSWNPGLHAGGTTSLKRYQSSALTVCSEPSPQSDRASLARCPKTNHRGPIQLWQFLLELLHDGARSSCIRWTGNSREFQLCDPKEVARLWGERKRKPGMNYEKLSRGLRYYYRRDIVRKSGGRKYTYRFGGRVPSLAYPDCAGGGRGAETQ", "conditions": "protein: recombinant; tags: N-terminal GST; dsDNA, one strand shown", "summary_of_the_method": "as §1"}, "ELF3": {"biological_target": "T5, ELF3 (Homo sapiens, UniProt P78545 1-371)", "T5 sequence": "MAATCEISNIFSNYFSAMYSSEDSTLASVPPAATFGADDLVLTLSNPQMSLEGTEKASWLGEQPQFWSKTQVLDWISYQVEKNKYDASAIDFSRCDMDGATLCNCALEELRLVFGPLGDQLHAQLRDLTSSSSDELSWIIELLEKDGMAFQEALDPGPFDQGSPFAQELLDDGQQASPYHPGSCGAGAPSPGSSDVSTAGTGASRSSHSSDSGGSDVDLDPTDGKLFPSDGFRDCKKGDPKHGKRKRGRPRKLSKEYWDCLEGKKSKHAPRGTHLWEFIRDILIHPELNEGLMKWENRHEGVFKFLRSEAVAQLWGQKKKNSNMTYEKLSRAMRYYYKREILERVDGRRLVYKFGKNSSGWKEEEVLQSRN", "conditions": "protein: recombinant; tags: N-terminal GST; dsDNA, one strand shown", "summary_of_the_method": "as §1"}, "CRX": {"biological_target": "CRX (Homo sapiens, UniProt O43186 1-299)", "sequence (O43186 whole entry)": "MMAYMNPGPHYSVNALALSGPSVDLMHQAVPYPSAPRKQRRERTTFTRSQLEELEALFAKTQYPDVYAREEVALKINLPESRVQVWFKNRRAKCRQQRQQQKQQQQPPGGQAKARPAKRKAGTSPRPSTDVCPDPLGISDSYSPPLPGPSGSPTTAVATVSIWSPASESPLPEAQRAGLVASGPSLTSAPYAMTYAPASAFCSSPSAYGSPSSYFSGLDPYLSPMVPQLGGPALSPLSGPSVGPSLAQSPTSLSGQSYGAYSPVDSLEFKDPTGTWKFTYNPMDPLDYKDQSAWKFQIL", "conditions": "protein: recombinant; tags: N-terminal GST; dsDNA, one strand shown", "summary_of_the_method": "as §1"}, "ETV1": {"biological_target": "ETV1 (Homo sapiens, UniProt P50549 1-477)", "sequence (P50549 whole entry)": "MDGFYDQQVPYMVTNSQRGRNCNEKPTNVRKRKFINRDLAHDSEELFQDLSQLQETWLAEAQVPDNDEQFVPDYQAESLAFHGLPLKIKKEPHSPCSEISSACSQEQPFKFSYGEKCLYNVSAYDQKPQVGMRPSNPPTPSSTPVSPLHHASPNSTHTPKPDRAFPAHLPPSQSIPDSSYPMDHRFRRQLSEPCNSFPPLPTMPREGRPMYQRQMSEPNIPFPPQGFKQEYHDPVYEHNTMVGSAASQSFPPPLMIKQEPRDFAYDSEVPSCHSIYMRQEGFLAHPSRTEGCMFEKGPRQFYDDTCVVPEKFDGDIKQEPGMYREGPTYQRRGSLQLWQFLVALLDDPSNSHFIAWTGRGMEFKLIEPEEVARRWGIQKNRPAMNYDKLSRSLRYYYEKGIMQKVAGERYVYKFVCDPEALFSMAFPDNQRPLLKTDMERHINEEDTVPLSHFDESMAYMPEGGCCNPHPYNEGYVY", "conditions": "protein: recombinant; tags: N-terminal GST; dsDNA, one strand shown", "summary_of_the_method": "as §1"}, "ERF": {"biological_target": "T6, ERF (Homo sapiens, UniProt P50548 1-548)", "T6 sequence": "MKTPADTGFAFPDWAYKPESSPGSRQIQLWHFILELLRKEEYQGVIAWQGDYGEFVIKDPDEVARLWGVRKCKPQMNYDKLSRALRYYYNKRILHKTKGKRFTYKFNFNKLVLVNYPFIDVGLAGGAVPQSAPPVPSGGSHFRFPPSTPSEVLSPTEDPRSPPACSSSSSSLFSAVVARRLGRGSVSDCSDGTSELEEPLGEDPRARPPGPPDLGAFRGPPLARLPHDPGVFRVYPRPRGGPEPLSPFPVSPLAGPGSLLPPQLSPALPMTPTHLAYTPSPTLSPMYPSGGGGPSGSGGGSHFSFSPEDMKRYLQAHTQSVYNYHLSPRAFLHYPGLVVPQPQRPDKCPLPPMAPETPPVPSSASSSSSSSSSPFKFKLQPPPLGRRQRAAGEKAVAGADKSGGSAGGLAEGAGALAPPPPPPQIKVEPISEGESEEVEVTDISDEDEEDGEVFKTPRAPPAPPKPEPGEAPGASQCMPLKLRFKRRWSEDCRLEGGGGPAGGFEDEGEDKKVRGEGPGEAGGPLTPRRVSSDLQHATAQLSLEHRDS", "conditions": "protein: recombinant; tags: N-terminal GST; dsDNA, one strand shown", "summary_of_the_method": "as §1"}, "ETV3L": {"biological_target": "T7, ETV3L (Homo sapiens, UniProt Q6ZN32 1-361)", "T7 sequence": "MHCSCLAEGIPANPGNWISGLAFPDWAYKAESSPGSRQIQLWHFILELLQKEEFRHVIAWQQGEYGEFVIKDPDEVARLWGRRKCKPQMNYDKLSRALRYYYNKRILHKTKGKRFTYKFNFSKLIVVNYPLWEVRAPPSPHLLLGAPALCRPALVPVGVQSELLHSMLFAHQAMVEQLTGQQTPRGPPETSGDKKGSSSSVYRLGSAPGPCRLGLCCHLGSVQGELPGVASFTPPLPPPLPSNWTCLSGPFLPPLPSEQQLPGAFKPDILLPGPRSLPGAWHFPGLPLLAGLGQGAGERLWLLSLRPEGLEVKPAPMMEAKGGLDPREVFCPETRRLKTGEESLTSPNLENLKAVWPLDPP", "conditions": "protein: recombinant; tags: N-terminal GST; dsDNA, one strand shown", "summary_of_the_method": "as §1"}, "ETV7": {"biological_target": "T8, ETV7 (Homo sapiens, UniProt Q9Y603 1-341)", "T8 sequence": "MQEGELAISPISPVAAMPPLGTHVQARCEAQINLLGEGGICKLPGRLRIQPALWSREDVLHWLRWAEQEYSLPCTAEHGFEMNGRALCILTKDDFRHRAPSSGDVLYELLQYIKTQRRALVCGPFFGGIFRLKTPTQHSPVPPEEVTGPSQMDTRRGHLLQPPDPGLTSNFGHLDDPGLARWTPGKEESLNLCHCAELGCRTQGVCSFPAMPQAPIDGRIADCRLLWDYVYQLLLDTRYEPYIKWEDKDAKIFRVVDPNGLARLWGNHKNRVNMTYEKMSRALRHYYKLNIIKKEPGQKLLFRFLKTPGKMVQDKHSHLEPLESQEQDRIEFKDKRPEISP", "conditions": "protein: recombinant; tags: N-terminal GST; dsDNA, one strand shown", "summary_of_the_method": "as §1"}, "ELF5": {"biological_target": "T9, ELF5 (Homo sapiens, UniProt Q9UKW6-2 1-255)", "T9 sequence": "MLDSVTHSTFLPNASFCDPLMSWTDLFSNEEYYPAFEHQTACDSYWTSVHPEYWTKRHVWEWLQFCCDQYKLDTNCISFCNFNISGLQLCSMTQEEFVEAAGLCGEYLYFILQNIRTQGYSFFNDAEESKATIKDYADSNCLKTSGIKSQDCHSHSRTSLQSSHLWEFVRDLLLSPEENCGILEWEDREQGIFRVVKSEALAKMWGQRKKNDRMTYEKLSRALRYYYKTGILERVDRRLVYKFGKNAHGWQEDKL", "conditions": "protein: recombinant; tags: N-terminal GST; dsDNA, one strand shown", "summary_of_the_method": "as §1"}, "ETV3": {"biological_target": "T10, ETV3 (Homo sapiens, UniProt P41162-2 1-143)", "T10 sequence": "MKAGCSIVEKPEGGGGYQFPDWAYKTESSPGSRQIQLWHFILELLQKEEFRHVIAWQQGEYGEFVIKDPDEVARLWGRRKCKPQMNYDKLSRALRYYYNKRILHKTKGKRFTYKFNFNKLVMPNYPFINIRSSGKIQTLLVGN", "conditions": "protein: recombinant; tags: N-terminal GST; dsDNA, one strand shown", "summary_of_the_method": "as §1"}},
  "data": [
    {"sequence": "TTCGGC", "values": [
      {"measurement": "binding signal", "setting": "FEV", "result": "1 fold enrichment (6-mer frequency, TF over GST control)"},
      {"measurement": "binding signal", "setting": "ETV5", "result": "1.02 fold enrichment (6-mer frequency, TF over GST control)"},
      {"measurement": "binding signal", "setting": "HSF1", "result": "1.05 fold enrichment (6-mer frequency, TF over GST control)"},
      {"measurement": "binding signal", "setting": "SPIC", "result": "1.1 fold enrichment (6-mer frequency, TF over GST control)"},
      {"measurement": "binding signal", "setting": "ELF4", "result": "1.19 fold enrichment (6-mer frequency, TF over GST control)"},
      {"measurement": "binding signal", "setting": "ELK4", "result": "1.07 fold enrichment (6-mer frequency, TF over GST control)"},
      {"measurement": "binding signal", "setting": "ETV2", "result": "1.22 fold enrichment (6-mer frequency, TF over GST control)"},
      {"measurement": "binding signal", "setting": "ELF3", "result": "1.07 fold enrichment (6-mer frequency, TF over GST control)"},
      {"measurement": "binding signal", "setting": "CRX", "result": "1.1 fold enrichment (6-mer frequency, TF over GST control)"},
      {"measurement": "binding signal", "setting": "ETV1", "result": "1.14 fold enrichment (6-mer frequency, TF over GST control)"},
      {"measurement": "binding signal", "setting": "ERF", "result": "1.13 fold enrichment (6-mer frequency, TF over GST control)"},
      {"measurement": "binding signal", "setting": "ETV3L", "result": "1.05 fold enrichment (6-mer frequency, TF over GST control)"},
      {"measurement": "binding signal", "setting": "ETV7", "result": "1.19 fold enrichment (6-mer frequency, TF over GST control)"},
      {"measurement": "binding signal", "setting": "ELF5", "result": "1.01 fold enrichment (6-mer frequency, TF over GST control)"},
      {"measurement": "binding signal", "setting": "ETV3", "result": "1.13 fold enrichment (6-mer frequency, TF over GST control)"}
    ]}
  ]
}
